# Experimental data: the supplement of paper PMC6555819
# System: VDR:RXRa (NR concentration 270 nM, RXRa partner concentration 90 nM)
# Experiment: PBM binding z-score (relative to random genomic background probes); higher = stronger binding; sequences stand for … in GC…GCGATTGACAGCGTAGAATGAAGG
# Method: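 Protein-binding microarray (Agilent 4x180K custom design, double-stranded 60-nt probes: 5' GC cap, 34-nt variable region, 24-nt constant primer region; full probe sequence given). Purified or IVT nuclear receptor:RXRα heterodimers (3:1 NR:RXRα, mostly 270:90 nM) or homodimers were incubated for 1 h in PBS with 2% milk and no ligand, then detected with Alexa488 antibodies. Fluorescence from o1-orientation probes (~5 replicates averaged) was converted to z-scores against 500 random hg19 background probes. Variable regions are seed direct-repeat (DR0–DR5) sites, all their single-nucleotide variants and half-site ablations.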
row,Sequence,PBM binding z-score
1,GATACAGGGTCAGCTAGAGGCCAGATTATGGAAA,3.57
2,TATACAGGGTAAAAGGCCAGAGTACGAATGTCGA,0.433
3,GGAACGAGGGCAAGTTGGTAGCAGAGTTTGATGG,1.03
4,GGAACGAGGGCAAGTAGATAGCAGAGTTTGATGG,0.536
5,TCTGCTAGGTCAACGATGGTCAACTAATCTGCTA,2.27
6,GGAACGACGGCAAAGTTGATAGCATCTGTCGACG,-0.538
7,CGTCCAAGGTCAATGCTAGGTCAGGGAAAGCATT,4.75
8,TGAATGAGGTTAAGGATCAGGGAACGTGGCGTCG,0.99
9,GCGACTCGGGCAAAGCAGGTTACCATAAGGTTGG,-0.491
10,GCTTGCGGGTCAAAGGTTATAGCATGAATAGAAT,5.03
11,CCTACTGGGCCACGAAAGGTCATTGTTTCAGTGA,4.25
12,CCTAGCAGGCCAATCTGGGTCACTCACGGCTTGA,0.411
13,CAAACTAGGTCAAAGGTCACAGTCGAGCCAACCA,6.63
14,TCTGCTAAGTCAACGATGGTCAGCTAATCTGCTA,-0.644
15,GCGACTGGGGCATCAGCAGGTTACCCTAACTTAA,-0.249
16,ATATGTAGGTTCAGGGTCATTCAGGTTGGTTCGC,6.03
17,TCTAGTTGGTCACTGAGGTCACACACGACGGGTA,6.51
18,GCTAGCAGGCCATTTGCGTCACTCAATGACGGGC,-0.801
19,ATCTCTAGGTCAAGTTCAGTGAAAGATCGATAGA,3.65
20,ATCTCTAGGTAACGAAGTTCAGTGAATGCCGAAC,2.56

row,Sequence,PBM binding z-score
1,GCTTGTAGTTCAAGGTTAAGAAAGACTAAGCTAA,1.46
2,TCATATAGGAAAAGGTGAAAGTCGAACGATATGA,0.862
3,AGAACGAGAGCAATGAGTTGATAGCACGGGTGGC,1.96
4,ACTCAGAGGACAAAGGTCAGAGCTACGCCAGTGA,3.62
5,AGAAGGAGGGCAATGAGTTGATAGCACGGGTGGC,4.93
6,TGAATGAGGTTATAAGACCAGGGAACGTTGCAAA,0.916
7,ATACCAATGTGATCGTGAGGTCGTTGATACTAAC,1.62
8,CCTCGTTGGTCAAGGTCACACACGCTATAGGTAC,3.93
9,TAGCCAAGGTCATGCGGGCCAGTATAGTGTCGGC,5.15
10,AGAATGAGGTTATTGAGATCAGGGAATTGCGGTC,3.35
11,ACTTACTGGTCAACGAGGTTATAGCACGCGTATA,5.15
12,ACTTACGGGTCAACGAGGTGATAGCACGCGTATA,6.61
13,ACTATTAGTTGATTTAGGGCAACCGATACGACGC,0.131
14,AGATTGAGGTTATTAAGATCAGGGAATTGCGGTC,2.28
15,TGAAAGAGGTTATAAGATCAGGGAACGTTGCAAA,0.894
16,CGTCCAAGGCCAATGCTAGGTCAGTGAAAGCATT,0.034
17,AGAATGAGCTTAAGATCAGGGAAACAGAATACAT,-0.396
18,GCTATTAGTTGAATGGGCAACCGAATGATTCTCG,-0.287
19,GCTAGCAGGCCATTTGGGGCACTCAATGACGGGC,-0.555
20,ATCGAAAGTTCGAGGTGAGTATAGAGAAAGGGAA,1.16
